Source: PubChem
Rows were chosen to be rich in hits. Some 22% of all compounds tested hit in one or more screens of this group.
E-sel TNF inh: E-selectin induction blockers in HUVEC – imaging, immunofluorescence, high content, primary screen | AID 1246, 2008 | HUVEC TNFa-induced E-selectin immunofluorescence | inhibition, % at 2 µM | hit rate 0.71% among 120,000;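 active means inhibition above the batch mean plus 3 SD, and confirmed as a hit on visual image review, cut at about 43% in these data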;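 further: 0% = TNF-stimulated DMSO wells and 100% = unstimulated control wells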
CYP2C9 inhib: blockers of cytochrome P450 2C9 activity – biochemical, luminescence, ADME assay, primary screen | P11712 | CYP2C9 Supersomes, luciferin-H conversion | inhibition, % at 5 µM | hit rate 20% among 96,000;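 active means blocking of liver enzyme CYP2C9 beyond about 50% at 5 µM, limit read from the data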
Target sequence (P11712 whole entry, looked up): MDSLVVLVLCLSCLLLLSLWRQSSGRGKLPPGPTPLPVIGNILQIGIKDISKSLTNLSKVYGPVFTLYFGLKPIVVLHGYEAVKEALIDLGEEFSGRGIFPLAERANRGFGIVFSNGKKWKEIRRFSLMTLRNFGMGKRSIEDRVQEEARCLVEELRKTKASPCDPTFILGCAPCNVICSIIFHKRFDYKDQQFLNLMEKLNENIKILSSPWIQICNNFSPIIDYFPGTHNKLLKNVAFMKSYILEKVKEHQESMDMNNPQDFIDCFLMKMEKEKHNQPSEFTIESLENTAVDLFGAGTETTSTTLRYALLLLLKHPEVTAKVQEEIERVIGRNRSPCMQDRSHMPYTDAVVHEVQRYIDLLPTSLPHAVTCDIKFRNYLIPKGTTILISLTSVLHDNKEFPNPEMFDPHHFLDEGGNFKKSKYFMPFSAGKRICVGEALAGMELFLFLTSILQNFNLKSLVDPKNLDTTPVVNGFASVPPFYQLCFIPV
CYP2C9 activ: human CYP2C9 activators, primary screen, biochemical, luminescence | AID 1024, 2008 | activation factor at 5 µM | hit rate 1.4% among 96,000 | Cytochrome P450 2C9 (Homo sapiens), P11712 | recombinant CYP2C9, luciferin-H conversion; stronger effect = higher value; factor 1 = untreated enzyme, 0 = blocked;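 active means activation factor of 2 or more for CYP2C9 at a 5 µM dose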;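 further: 0 = sulfaphenazole-blocked wells and 1 = vehicle-only wells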
CYP2C19 activ: human CYP2C19 activators, primary screen, biochemical, luminescence | recombinant CYP2C19, luciferin-H EGE luminescence; stronger effect = higher value; 0 = fully inhibited enzyme, 1 = untreated enzyme | activation factor at 5 µM | 96,000 tested, under 10 active | AID 1025, 2008;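 active means activation factor of at least 2 at 5 µM in the primary screen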;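 further: 0 = wells with 2.5 mM tranylcypromine and 1 = vehicle-only wells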
CYP2C19 inhib: blockers of cytochrome P450 2C19 activity – biochemical, luminescence, ADME assay, primary screen. P33261. CYP2C19 Supersomes, luciferin-H EGE luminescence, 30 min. inhibition, % at 5 µM. hit rate 21% among 96,000. AID 778, 2007;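 active means CYP2C19 inhibition above a set limit at 5 µM in the primary screen, cut at about 50% in these data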;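 further: plate controls were negative control wells for no effect and 2.5 mM tranylcypromine positive control for full effect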
cytoskel mod: modifiers of F-actin cytoskeleton organization, primary screen, imaging, HUVEC, phalloidin staining, high-content imaging. HUVEC TNFa F-actin phalloidin imaging. hit rate 0.18% among 91,000. inhibition, % at 2 µM;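 active means inhibition above the batch mean plus 3 SD and confirmed as a hit by visual image inspection, cut at about 30% in these data, passing the limit was not always enough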
An asterisk follows results filed as active; x = not tested or not shown.

SMILES	E-sel TNF inh	CYP2C9 inhib	CYP2C9 activ	CYP2C19 activ	CYP2C19 inhib	cytoskel mod
COC(=O)COc1ccc(S(=O)(=O)NCc2ccco2)cc1Cl	12.1	1.0	1	0.4	57.9*	-23.1
CNC(=O)NC(=O)C(C)Oc1ccccc1F (stereo not drawn)	-23.4	x	x	x	x	x
COC(=O)CSc1cc(C)nc(NC(C)=O)n1	7.0	-12.5	1.1	1.1	-10.8	4.0
COc1ccc(NC(=O)CN2CCN(c3ccccc3F)CC2)cc1	x	68.5*	0.3	0.4	55.0*	2.0
COCCCn1c(SCC(=O)NC2CCCCC2)nnc1-c1ccncc1	35.0	-7.0	1.1	0.6	37.7	-19.2
O=C(NC1CC2CCCC(C1)N2C(=O)NC1CCCCC1)c1ccccc1 (stereo not drawn)	7.1	0.0	1	1	2.4	5.6
O=C(Cc1ccccc1[N+](=O)[O-])NCc1ccc2c(c1)OCO2	-0.9	x	x	x	x	x
CCOc1ccc(-c2c(=O)n(OCc3ccc([N+](=O)[O-])cc3)c3ccccc3[n+]2[O-])cc1	-0.7	x	x	x	x	x
Cn1cccc1C(=O)C(=O)Nc1cccc(Cl)c1Cl	-4.9	-99.1	2*	0.7	28.1	30.1
CN(Cc1ccccc1)Cc1nc2c(c(=O)n(C)c(=O)n2C)n1Cc1ccccc1Cl	-39.5	81.2*	0.2	0.7	25.5	x
COC(=O)c1ccc(Oc2nc(Nc3ccccc3)nc(N(C)C)n2)cc1	0.9	52.1*	0.5	0.6	36.1	10.6
COc1ccccc1N1CCN(C(=O)c2ccc(Br)s2)CC1	80.4*	88.6*	0.1	0	99.0*	x
O=C(CCN1CCN(c2ccccc2F)CC1)c1ccc(Br)cc1	29.0	34.5	0.7	0.5	50.2*	2.7
N#Cc1c2n(c3c(=O)n(Cc4ccccc4Cl)cnc13)CCCC2	x	91.7*	0.1	0	99.2*	-67.0
Cc1cc(C(=O)CSc2n[nH]c(N)n2)c(C)n1-c1ccccc1	15.2	58.2*	0.4	0.1	87.4*	16.8
Cc1ccc(CSC2=NCCN2C(=O)C2CC2)cc1	-25.4	19.4	0.8	0.1	92.4*	15.5
CCN(CC(=O)c1c(N)n(C)c(=O)n(C)c1=O)c1cccc2ccccc12	4.9	x	x	x	x	x
Cc1cccc(N2CCN(C(=O)Cn3sc4nc(C)cc(C)c4c3=O)CC2C)c1 (stereo not drawn)	7.2	53.6*	0.5	0.7	26.1	-19.6
O=C(NC(Cc1ccccc1)c1nc2ccccc2[nH]1)C1CC(=O)N(c2ccc3c(c2)OCCO3)C1 (stereo not drawn)	-57.5	-54.1	1.5	0.2	81.1*	4.8
CN(C)S(=O)(=O)c1c(Cl)cccc1Cl	-9.8	-30.6	1.3	0.9	8.2	-4.0
CC(=O)CSc1nnc(-c2ccncc2)n1C	16.9	8.1	0.9	0.6	41.7	9.0
COc1cc2nc(SCc3ccc(Cl)cc3Cl)n(Cc3cccs3)c(=N)c2cc1OC	-2.7	73.8*	0.3	0.7	25.6	7.3
O=C(CSCc1ccc(F)cc1)Nc1ccccc1C(=O)N1CCOCC1	-4.7	x	x	x	x	x
CC1CCCCN1C(=O)Cn1cc(/C=C2/C(=O)Nc3ccccc32)c2ccccc21 (stereo not drawn)	4.3	57.8*	0.4	0.6	36.6	11.8
Cc1ccc(Oc2ccccc2/C=N/O)cc1	11.3	39.5	0.6	0.2	82.3*	17.1
SMILES	E-sel TNF inh	CYP2C9 inhib	CYP2C9 activ	CYP2C19 activ	CYP2C19 inhib	cytoskel mod
O=S(=O)(N/N=C/c1ccc2c(c1)OCCO2)c1ccccc1	-8.3	39.8	0.6	1	1.8	34.9
CCOC(=O)Cc1csc(NC(=O)CSc2nnc(-n3nc(C)cc3C)c3ccccc23)n1	-6.0	92.0*	0.1	0.2	79.2*	-27.3
c1ccc(-n2cnnc2SCc2nc3ccccc3s2)cc1	x	11.6	0.9	0.6	39.3	x
CC(=O)N1CCc2cc(Br)cc(S(=O)(=O)N3CCN(C(=O)c4ccco4)CC3)c21	x	59.0*	0.4	0.7	28.3	1.4
CC(=O)N1CCc2cc(S(=O)(=O)CCC(=O)NCc3cccs3)ccc21	4.5	-13.1	1.1	0.9	10.6	0.4
Cc1nc(N[C@@H](Cc2ccccc2)C(=O)O)c2oc3ccccc3c2n1	-22.1	10.0	0.9	0.8	19.0	0.0
COC(=O)c1cc(C(=O)OC)n(Cc2ccc(F)cc2)n1	11.8	29.0	0.7	0.3	74.2*	2.2
O=C(Nc1ccccc1)Nc1ccccc1C(=O)NCc1ccccc1	10.1	50.5*	0.5	0.8	17.8	x
CCN(CCNC(=O)CN(C)S(=O)(=O)c1cccc2nsnc12)c1ccccc1	-11.9	58.9*	0.4	0.1	89.3*	-9.3
Cc1nnc2n1NC(c1ccc(Cl)cc1)C(C(=O)N1CCC(C)CC1)S2 (stereo not drawn)	-39.3	-5.3	1.1	1	3.0	x
O=C(Cn1cccc1C(=O)c1ccccc1)NCc1ccccc1	38.8	-15.7	1.2	0.6	42.1	-5.0
CCCCN1C=C(C(=O)OC)C(c2ccccc2Cl)C(C(=O)OC)=C1	-36.4	x	x	x	x	x
CSc1ncc(Cl)c(C(=O)Nc2nnc(SC/C=C/c3ccccc3)s2)n1	-14.0	98.6*	0	0.2	79.5*	-4.2
CCCCN(CC)C(=O)CSc1nc2ccccc2c(=O)n1CC1COc2ccccc2O1 (stereo not drawn)	9.4	74.1*	0.3	0.5	47.4	-19.7
O=C(CSc1nc(-c2ccco2)cc(C(F)(F)F)n1)Nc1ccc(C(=O)N2CCOCC2)cc1	0.0	x	x	x	x	1.2
CCN(CC)S(=O)(=O)c1cccc(-c2cn3cc(C)ccc3n2)c1	-17.6	67.1*	0.3	0.4	60.8*	-2.5
CCN(CC(=O)NCc1ccc(F)cc1)C(=O)C1CCN(C(=O)Nc2ccccc2)CC1	-20.5	-10.4	1.1	1	1.6	x
O=C1CSC(c2ccccc2F)N1c1ccccc1 (stereo not drawn)	11.2	x	x	x	x	-15.7
CCC(CC)C(=O)c1c[nH]c(C(=O)NCCCN2CCOCC2)c1	85.5*	13.3	0.9	1	4.5	14.2
COc1ccc(C(=O)OCC(=O)NCc2ccco2)cc1S(=O)(=O)N1CCN(c2cccc(Cl)c2)CC1	6.7	95.6*	0	0	98.5*	18.2
CSc1c(-c2ccccc2)nc2ccc(Cl)cc2c1C(=O)O	23.5	81.4*	0.2	1	1.5	35.6
CCN(C(=O)c1cc(Cl)ccc1OC)c1ccccc1	-13.2	44.9	0.6	0.3	72.5*	-10.6
